# MCL1-BIM inh: inhibitors of human MCL1 binding to BIM-BH3 peptide. Q07820. GST-MCL1 / FITC-Bim-BH3 fluorescence polarization. inhibition, % at 10.9 µM. 0.68% of 320,000 active. AID 2057;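 active = inhibition above the mean inhibition of all tested compounds plus 3 SD, set per campaign, cut at about 40% in these data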;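 also: 0% = DMSO wells and 100% = unlabeled Bim-BH3 peptide control; higher means more loss of mP so more displacement of Bim peptide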
# BCLXL inh: blocks human Bcl-xL binding to Bim BH3 peptide. Q07817. GST-Bcl-xL / FITC-Bim BH3 peptide fluorescence polarization. inhibition, % at 10.9 µM. 0.7% of 320,000 active. AID 2129;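 active = inhibition above the mean of all tested compounds plus 3 SD, cutoff set per campaign, cut at about 30% in these data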;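 also: 0% = DMSO wells and 100% = unlabeled Bim-BH3 peptide competitor; inhibitors lower millipolarization by displacing the labeled peptide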
# Target sequence (Q07817 whole entry, looked up): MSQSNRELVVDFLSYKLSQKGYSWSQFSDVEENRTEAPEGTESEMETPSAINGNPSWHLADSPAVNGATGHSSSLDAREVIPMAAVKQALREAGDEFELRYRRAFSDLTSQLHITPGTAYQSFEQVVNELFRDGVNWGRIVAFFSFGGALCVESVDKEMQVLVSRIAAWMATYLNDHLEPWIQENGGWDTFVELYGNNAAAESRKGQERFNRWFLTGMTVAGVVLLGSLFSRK
# MEX-5 binding: C. elegans MEX-5 TCR-2 RNA binding activity | Q9XUB2 | 0.38% of 300,000 active | AID 1832 | MEX-5/FITC-TCR2 RNA binding, fluorescence polarization; active compounds read low | activity score (negative = inhibition of binding), % at 10 µM;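 active = inhibition past about -25% in most replicates, and total fluorescence under double the plate's negative control median, limit read from the data; inconclusive = replicates evenly split on the limit, or fluorescence at least double controls; inactive = too little inhibition in most replicates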;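 also: 0% = DMSO and -100% = 5 µM competing unlabeled TCR2 RNA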
# Target sequence (Q9XUB2 whole entry, looked up): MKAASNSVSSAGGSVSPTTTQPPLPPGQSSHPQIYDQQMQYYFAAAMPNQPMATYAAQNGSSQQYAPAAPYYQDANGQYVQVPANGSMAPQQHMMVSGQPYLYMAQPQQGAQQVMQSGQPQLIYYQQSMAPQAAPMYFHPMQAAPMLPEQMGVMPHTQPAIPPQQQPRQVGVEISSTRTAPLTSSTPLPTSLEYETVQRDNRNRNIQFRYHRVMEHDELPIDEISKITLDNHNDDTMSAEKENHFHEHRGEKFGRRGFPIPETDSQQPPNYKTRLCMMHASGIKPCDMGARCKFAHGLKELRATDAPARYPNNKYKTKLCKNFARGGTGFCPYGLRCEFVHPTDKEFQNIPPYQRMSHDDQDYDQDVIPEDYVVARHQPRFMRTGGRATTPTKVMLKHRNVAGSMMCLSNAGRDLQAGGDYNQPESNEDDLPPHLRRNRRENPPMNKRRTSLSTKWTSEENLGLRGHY
# GLD-1 TGE inh: GLD-1-TGE RNA interaction inhibition (C. elegans); Q17339; purified GLD-1 + fluorescein TGE RNA, fluorescence polarization; inhibition, % at 5.96 µM; 0.44% of 320,000 active;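 active = percent inhibition above a per-plate cutoff, the plate mean of test compounds plus 3 SD, cut at about 30% in these data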;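 also: 0% = DMSO wells with GLD-1 and probe and 100% = wells lacking GLD-1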
# E coli Lon inh: inhibits E. coli Lon protease. P0A9M0. 0.42% of 360,000 active. purified E. coli Lon protease, fluorescence polarization. inhibition, % at 7.94 µM; in the data active = inhibition above about 13%, passing the limit was not always enough;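 also: 0% = enzyme with probe and DMSO and 100% = no enzyme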
# Numbers without * were called inactive; ? = inconclusive; . = no result given. Shown are actives, neighbours in structure and some others; about 1.4% of the full set was active somewhere.
SMILES,MCL1-BIM inh,BCLXL inh,MEX-5 binding,GLD-1 TGE inh,E coli Lon inh
Cc1ccsc1/C=C/C1=Cc2c(sc(NC(=O)CSc3n[nH]c(N)n3)c2C#N)C(C)(C)C1,11.1,24.5,1.4,73.0*,-14.9
CC(=O)N1CCc2[nH]c3ccc(C)cc3c2C1,18.4,15.6,-11.9,17.8,-1.1
O=C(O[C@@H]1Cc2c(O)cc(O)cc2O[C@@H]1c1cc(O)c(O)c(O)c1)c1cc(O)c(O)c(O)c1,.,.,-84.0*,.,.
O=c1ccn([C@@H]2O[C@H](CNCc3cccc4c3sc3ccccc34)[C@@H](O)[C@H]2O)c(=O)[nH]1,.,.,.,.,-5.0
COc1ccc(-c2coc3cc4oc(=O)cc(-c5ccccc5)c4cc23)cc1F,-2.7,37.3*,.,3.0,-4.3
N#CCN1CCC(c2cc(-c3ccco3)n[nH]2)CC1,32.9,37.5*,-1.4,29.0,.
COc1cc(/C=C2/NC(=O)N(Cc3ccccc3F)C2=O)cc(OC)c1O,14.5,9.6,-9.5,66.3*,-9.9
COc1ccc(OC)c(NC(=O)C2CCN(S(=O)(=O)c3c(C)noc3C)CC2)c1,2.5,3.5,0.9,62.6*,-4.7
O=C(NCc1cc(C(F)(F)F)ccc1Cl)c1cccc2c1C(=O)c1ccc(N3CCC(N4CCCCC4)CC3)cc1S2(=O)=O,.,.,.,.,-73.2
CC1=C(C(=O)Nc2cccc(C(=O)N3CCN(c4cccc(C(F)(F)F)c4)CC3)c2)SCCO1,2.0,1.6,1.3,7.2,-4.2
c1coc(-c2cc(C3CCNCC3)[nH]n2)c1,5.8,2.0,1.2,8.6,0.4
N#CC1(NC(=O)COC(=O)/C=C/c2ccc3ccccc3n2)CCCCC1,-13.5,32.2*,-0.3,-0.4,-6.4
Cc1ccc(Nc2c([N+](=O)[O-])ccc3nonc23)c(C)c1,6.5,46.4*,0.1,-1.4,-3.0
CCn1c2ccccc2c2cc(N)ccc21,0.8,6.9,-2.4,9.3,-32.0
CC(=O)Oc1ccc(N(C(C)=O)S(=O)(=O)c2ccc3ccccc3c2)cc1,-3.8,5.3,0.3,0.4,-6.4
Cc1cccc(CN2C(=O)N/C(=C/c3ccc(C)s3)C2=O)c1,-74.5,-56.3,-28.9*,-81.2,-74.8
O=C(NCCCO)c1ccc2[nH]c3ccccc3c2c1,5.4,7.3,-0.5,0.6,-16.0
COc1ccc(NC(=O)CSc2nc3c(c(-c4cccs4)c2C#N)CN(C)CC3)cc1OC,30.0,42.1*,-3.4,17.7,8.2
CCCC(=O)Nc1ccc2c(c1)nc(CCN1CCC(C)CC1)n2C,.,.,.,.,-7.2
CCCN1C(=O)/C(=C/c2ccc(C)o2)SC1=Nc1ccc(OCC)cc1,10.1,3.4,-8.0,5.8,6.0
CCCCCCCCN1C(=O)[C@H](CC(=O)NCc2cccs2)C[C@@]2(C(=O)OC)CCCCC=C12,.,.,.,.,6.4
CC1=C(C(=O)NCc2ccccc2)C(c2ccc(C)o2)n2ncnc2N1 (stereo unspecified),41.6*,38.5*,0.0,29.9,-1.3
Fc1ccccc1N1CCN(c2nc3ccccc3n3nnnc23)CC1,52.4*,36.0*,2.6,23.4,-39.0
CCC(=S)/C=C1\Sc2ccc3ccccc3c2N1CCCS(=O)(=O)O,25.8,14.2,-68.1*,-4.1,.
CCCCCC(=O)N1C[C@@H](n2cc(-c3ccc(F)cc3)nn2)[C@H](O)C[C@@H]1c1ccc(Cl)cc1,.,.,.,.,-10.4
SMILES,MCL1-BIM inh,BCLXL inh,MEX-5 binding,GLD-1 TGE inh,E coli Lon inh
CN(CC(=O)Nc1ccc(F)c(F)c1F)C(=O)CCN1C(=O)C2CC=CCC2C1=O (stereo unspecified),.,.,.,.,-18.1
CCOc1ccc(C(=O)OCC(=O)NCCCc2ccccc2)cc1,-0.6,116.4*,0.1,6.4,7.7
Cc1ccc(S(=O)(=O)NN=C2CCc3ccccc32)cc1,.,.,.,.,2.8
Oc1c(Cl)cc(Cl)cc1Sc1cc(Cl)cc(Cl)c1O,53.5*,19.5,-4.4,-2.0,.
O=C(NCc1cccc(C(F)(F)F)c1)c1cccc2c1C(=O)c1ccc(N3CCC(Cc4ccccc4)CC3)cc1S2(=O)=O,.,.,.,128.0*,-132.4
c1ccc2c(c1)nc(NCC1CCCO1)c1nnnn12 (stereo unspecified),26.7,40.4*,4.0,11.5,-36.7
Fc1ccc(Br)cc1C1C=C(c2ccc(Br)s2)Nc2ncnn21 (stereo unspecified),-2.2,38.1*,-2.1,19.2,-22.9
CCCCCN1C=CC=C/C1=C\C=C(C#N)C#N,-28.6,-21.8,-37.0*,-43.6,-48.4
CN1CCc2c(sc(N)c2C(=O)O)C1,29.1,30.9*,-8.6,12.6,-1.5
O=C(Nc1ccccc1OC(=O)c1ccccc1)c1ccccc1,.,.,.,.,-12.7
CCCOc1ccc(S(=O)(=O)N2CCCC2)cc1[N+](=O)[O-],-5.4,-1.9,1.1,0.3,-11.8
O=C(NCCc1ccc(F)cc1)c1cccc2c1C(=O)c1ccc(N3CCC(Cc4ccccc4)CC3)cc1S2(=O)=O,.,.,.,144.7*,29.5*
O=C(NCc1ccc2[nH]c3c(c2c1)CCCC3)c1ccc(S(=O)(=O)N2CCOCC2)cc1,-3.7,3.1,2.2,5.4,2.1
Cc1ccc(S(=O)(=O)NCc2nnnn2-c2ccc(F)cc2)cc1,.,.,.,.,-9.3
Cc1ccc(-c2nc(C=Nc3ccccc3)c(O)o2)cc1,-9.2,-8.5,-10.2,-10.1,-2.3
N#CC(C(=O)NCc1ccccc1)c1nc2ccccc2nc1N1CCCC1 (stereo unspecified),8.2,4.6,-96.7*,-11.1,-7.2
O=C(Nc1ncccc1O)c1cccc(S(=O)(=O)N2CCc3ccccc32)c1,6.5,4.8,0.4,2.7,6.8
CC(C)C(NC(=O)/C(=C/c1ccco1)NC(=O)c1ccc(Br)o1)C(=O)O (stereo unspecified),45.1*,34.9*,-3.8,15.9,0.6
CC1COc2c3ccccc3nn21 (stereo unspecified),.,.,.,.,-1.4
COc1ccc(CN2C(=O)C(CC(=O)NCc3ccco3)CC(C(=O)N(C(C)C)C(C)C)=C2C)cc1 (stereo unspecified),.,.,.,.,-5.3
Cn1c(=O)c2cc(NC(=O)OCCF)ccc2n1Cc1cccc(C(F)(F)F)c1,.,.,.,.,-4.0
CC1=C(C(=O)N2CCCCCC2)CC(CC(=O)NCc2cccs2)C(=O)N1Cc1ccccc1 (stereo unspecified),.,.,.,.,-9.5
CC(=O)C1=C(c2cccc([N+](=O)[O-])c2)N(C(C)=O)n2c(C)nnc2S1,10.2,5.3,-47.0*,7.9,5.8
CC1OC(COCc2ccccc2)Cc2[nH][nH]c(=O)c21 (stereo unspecified),.,.,.,.,-2.4
O=C(N/N=C\c1cc([N+](=O)[O-])ccc1N1CCCC1)c1ccccn1,0.9,1.2,-27.4*,-6.9,3.6
CCc1nc2c(OCc3cccc(Cl)c3)cccn2c1N(C)C(=O)c1ccco1,.,.,.,.,6.2

# Source: PubChem
